Potency and outcome data for nine molecules are collected here from PubChem BioAssay (Tox21).

Inconclusive results are not listed. A number with no mark means an inactive call. Calls of active or inactive are those of the source. Unless noted, calls come from the whole dose curve; as a rule, active = well fitted curve in the direction sought with a large enough effect in the repeat runs; inconclusive = weak or mixed curves; inactive = no such curve, though single readings can be large; an effect the other way counts as inactive or inconclusive.

Test [1] in a line: qHTS assay to identify small molecule agonists of the peroxisome proliferator-activated receptor delta (PPARd) signaling pathway - cell viability counter screen (AID 743211). Note: nearly all actives have a fitted effect of over 55% in size. Note: potency is the fitted concentration of half-maximal effect. An outline of the steps:
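PPARd-bla HEK293H cells (3000/well) were pre-incubated 5 h at 37 C, then exposed to compound for 17 h at 37 C. After 2 h with LiveBLAzer substrate, CellTiter-Glo was added to the same wells; luminescence read after 30 min at room temperature.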
(Quantitative high-throughput screening tests each substance at several concentrations.)

Test [2] addresses Bile acid receptor (Homo sapiens) (UniProt Q96RI1). The test is described as follows: qHTS assay to identify small molecule agonists of the farnesoid-X-receptor (FXR) signaling pathway (AID 743220; active = well fitted activation curve with a large enough effect in the signal ratio in the repeat runs, not every such curve was filed as active; the % refers to the signal ratio). An outline of the steps:
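FXR-UAS-bla HEK 293T cells carrying a UAS-driven beta-lactamase reporter were plated for 5 h at 37C/5% CO2, then exposed to DMSO-dissolved Tox21 10K compounds for 16 h at 37C. A LiveBLAzer B/G FRET substrate was loaded for 2 h at room temperature before fluorescence reading.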

Test [3] can be described thus: qHTS assay to identify small molecule antagonists of the vitamin D receptor (VDR) signaling pathway - cell viability counter screen (AID 743225). Note: nearly all actives have a fitted effect of over 50% in size. An outline of the steps:
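VDR-UAS-bla HEK 293T cells were plated and incubated 4 h at 37C, then dosed with compound plus 3 nM (final) 1-alpha,25-dihydroxyvitamin D3 for 16 h. After the 2 h beta-lactamase read, viability in the same wells was read as CellTiter-Glo luminescence after 30 min at room temperature.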

Test [4] can be described thus: qHTS assay to identify small molecule agonists of the NFkB signaling pathway (AID 1159509; active = well fitted curve in the direction sought with a large enough effect in the signal ratio in the repeat runs, not every such curve was filed as active; the % refers to the signal ratio; note: series mostly up to about 61 µM). An outline of the steps: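 Readout: FRET fluorescence, 405 nm excitation, 460/530 nm emission; beta-lactamase expression disrupts FRET. Cells: ME-180 stably carrying NF-kB-driven bla reporter. Compound exposure 5 hr, 37 C, 5% CO2.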
Test [5] can be described thus: qHTS assay to identify small molecule agonists of the NFkB signaling pathway - cell viability counter screen (AID 1159515; calls by dose curve; note: series mostly up to about 61 µM; nearly all actives have a fitted effect of over 55% in size). An outline of the steps:
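Read by CellTiter-Glo luminescence (30 min, room temperature) in the wells also used for the beta-lactamase FRET read. ME-180 NFkB-bla cells at 2,000 per well were plated overnight, then exposed to compound for 5 hr at 37 C.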

The nature of test [6]: qHTS assay to identify small molecule agonists of the endoplasmic reticulum stress response signaling pathway (AID 1159516; active = well fitted activation curve with a large enough effect in the signal ratio in the repeat runs, not every such curve was filed as active; the % refers to the signal ratio). An outline of the steps: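 Ratiometric FRET readout (405 nm excitation; 460 and 530 nm emission) of a beta-lactamase gene driven by the ER stress response element, after 2 hr substrate loading. HeLa ESRE-bla cells were seeded overnight and treated with compounds for only 5 hr at 37 C.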

Test [7] in a line: qHTS assay to identify small molecule agonists of the endoplasmic reticulum stress response signaling pathway - cell viability counter screen (AID 1159517; calls by dose curve; note: series mostly up to about 61 µM; nearly all actives have a fitted effect of over 50% in size). An outline of the steps:
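Steps: seed 1,500 ESRE-bla HeLa cells per well; incubate overnight at 37 C, 5% CO2; add compounds in DMSO for 5 hr; run FRET substrate 2 hr RT; add CellTiter-Glo, wait 30 min, read luminescence.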

The target of test [8] is Nuclear receptor ROR-gamma (Homo sapiens) (UniProt P51449). The test is described as follows: qHTS assay to identify small molecule antagonists of the retinoid-related orphan receptor gamma (ROR-gamma) signaling pathway (AID 1159521; note: nearly all actives have a fitted effect of over 50% in size; note: potency is the fitted concentration of half-maximal effect). An outline of the steps: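 Tet-on ROR-gamma CHO cells with ROR response element-luciferase reporter; compounds added 2 hr before 1 uM doxycycline induction, then 16 hr at 37 C. Antagonism scored as decreased ONE-Glo luminescence.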

The nature of test [9]: qHTS assay to identify small molecule agonists of the AP-1 signaling pathway - cell viability counter screen (AID 1159525; calls by dose curve; note: nearly all actives have a fitted effect of over 55% in size). An outline of the steps: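 Same-well cytotoxicity counter screen of the Tox21 10K library in ME-180 cells. The readout is ATP-dependent luminescence after 5 h compound treatment. Data are normalised to DMSO and tetra n-octyl ammonium bromide controls.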

Test [10] can be described thus: qHTS assay to identify small molecule agonists of the AP-1 signaling pathway (AID 1159526; calls by dose curve).
Test [11] deals with Peroxisome proliferator-activated receptor delta (Homo sapiens) (UniProt Q03181). The test is described as follows: qHTS assay to identify small molecule agonists of the peroxisome proliferator-activated receptor delta (PPARd) signaling pathway (AID 743212; calls by dose curve). An outline of the steps: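 Read-out: beta-lactamase FRET fluorescence after 2 h room-temperature incubation with LiveBLAzer B/G substrate. Cells were HEK293H carrying a UAS-bla reporter for PPARd, treated at 37 C with DMSO-dissolved compounds.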
Chain of Peroxisome proliferator-activated receptor delta (Homo sapiens) (Q03181 whole entry, looked up): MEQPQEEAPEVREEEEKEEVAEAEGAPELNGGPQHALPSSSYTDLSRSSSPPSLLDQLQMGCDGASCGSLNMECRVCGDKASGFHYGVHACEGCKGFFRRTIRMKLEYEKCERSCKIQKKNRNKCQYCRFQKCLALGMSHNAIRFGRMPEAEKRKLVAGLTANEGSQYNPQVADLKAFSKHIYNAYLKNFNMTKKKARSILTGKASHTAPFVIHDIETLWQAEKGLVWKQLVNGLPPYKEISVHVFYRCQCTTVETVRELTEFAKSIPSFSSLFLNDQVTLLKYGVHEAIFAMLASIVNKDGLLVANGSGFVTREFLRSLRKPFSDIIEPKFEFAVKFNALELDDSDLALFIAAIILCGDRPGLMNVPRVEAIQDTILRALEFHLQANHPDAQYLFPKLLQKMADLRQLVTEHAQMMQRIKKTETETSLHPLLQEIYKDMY

Test [12] can be described thus: qHTS assay to identify small molecule antagonists of the peroxisome proliferator-activated receptor delta (PPARd) signaling pathway - cell viability counter screen (AID 743213). Note: nearly all actives have a fitted effect of over 50% in size. An outline of the steps: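 CellTiter-Glo was added to PPARd-bla HEK293H wells following 17 h compound treatment in the presence of 300 nM L165041. Luminescence was recorded after 30 min at room temperature.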

The nature of test [13]: qHTS assay to identify small molecule antagonists of the farnesoid-X-receptor (FXR) signaling pathway - cell viability counter screen (AID 743221; active = well fitted cell-killing curve with a large enough effect in the repeat runs, not every such curve was filed as active; note: nearly all actives have a fitted effect of over 50% in size). An outline of the steps: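 GeneBLAzer FXR-UAS-bla HEK 293T cells, compound plus chenodeoxycholic acid (50 uM final), 16 h at 37 C. CellTiter-Glo added to the same wells after the beta-lactamase read; luminescence read after 30 min at room temperature as viability.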

Test [14] can be described thus: qHTS assay to identify small molecule agonists of the vitamin D receptor (VDR) signaling pathway - cell viability counter screen (AID 743224). An outline of the steps: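 Counter screen run in the same wells as the VDR-bla reporter assay: CellTiter-Glo luminescence, 30 min at room temperature, after 16 h compound treatment at 37C of cells pre-plated for 4 h.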
Test [15] is described as follows: qHTS assay to identify small molecule antagonists of the retinoid-related orphan receptor gamma (ROR-gamma) signaling pathway - cell viability counter screen (AID 1159520). Note: nearly all actives have a fitted effect of over 50% in size. An outline of the steps:
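Tet-on ROR gamma CHO cells were given compounds for 2 hr, then doxycycline hyclate at 1 uM final, and incubated 16 hr at 37 C. Viability was measured as ATP content by CellTiter-Glo luminescence.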

Test [16] can be described thus: qHTS assay to identify small molecule agonists of the farnesoid-X-receptor (FXR) signaling pathway - cell viability counter screen (AID 743218). Note: nearly all actives have a fitted effect of over 45% in size. An outline of the steps:
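Viability counter screen in the same wells: CellTiter-Glo luminescence, 30 min room-temperature incubation, measured after the beta-lactamase read. Cells were GeneBLAzer FXR-UAS-bla HEK 293T, compound-treated 16 h at 37C.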

In test [17] the target is Bile acid receptor (Homo sapiens) (UniProt Q96RI1). The test is described as follows: qHTS assay to identify small molecule antagonists of the farnesoid-X-receptor (FXR) signaling pathway (AID 743217; active = well fitted inhibition curve with a large enough effect in the signal ratio in the repeat runs, not every such curve was filed as active; the % refers to the signal ratio). An outline of the steps:
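Antagonist mode: chenodeoxycholic acid at 50 uM final stimulates a UAS-driven beta-lactamase reporter in HEK 293T FXR-bla cells during 16 h, 37C compound exposure. Read-out is FRET substrate fluorescence after 2 h at room temperature.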

Test [18] deals with Vitamin D3 receptor (Homo sapiens) (UniProt P11473). The test is described as follows: qHTS assay to identify small molecule antagonists of the vitamin D receptor (VDR) signaling pathway (AID 743223; active = well fitted inhibition curve with a large enough effect in the signal ratio in the repeat runs, not every such curve was filed as active; the % refers to the signal ratio). An outline of the steps: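 VDR-bla cells were treated with compound plus 3 nM final 1alpha,25-dihydroxyvitamin D3 for 16 h at 37C. Beta-lactamase reporter read by B/G FRET substrate fluorescence after 2 h at room temperature. qHTS format.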
Chain of Vitamin D3 receptor (Homo sapiens) (P11473 whole entry, looked up): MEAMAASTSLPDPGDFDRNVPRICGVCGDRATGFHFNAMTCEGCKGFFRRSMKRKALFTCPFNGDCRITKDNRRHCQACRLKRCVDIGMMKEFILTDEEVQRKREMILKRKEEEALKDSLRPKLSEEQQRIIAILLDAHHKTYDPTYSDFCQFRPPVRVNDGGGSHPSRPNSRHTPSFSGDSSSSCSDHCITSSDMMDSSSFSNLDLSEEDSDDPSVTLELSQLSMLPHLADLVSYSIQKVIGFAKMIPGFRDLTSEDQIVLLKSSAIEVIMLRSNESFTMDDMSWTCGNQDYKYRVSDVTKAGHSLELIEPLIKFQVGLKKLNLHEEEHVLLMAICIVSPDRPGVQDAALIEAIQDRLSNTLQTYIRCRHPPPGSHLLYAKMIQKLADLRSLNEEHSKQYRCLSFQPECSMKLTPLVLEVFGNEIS

The target is the same in test [19]. The test is described as follows: qHTS assay to identify small molecule agonists of the vitamin D receptor (VDR) signaling pathway (AID 743222; calls by dose curve). An outline of the steps: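 Agonist mode, beta-lactamase reporter: fluorescence from LiveBLAzer B/G FRET substrate (2 h, room temperature) read after 16 h compound treatment at 37 C of VDR-bla cells, which were pre-incubated 4 h after seeding.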

Test [20] deals with Peroxisome proliferator-activated receptor delta (Homo sapiens) (UniProt Q03181). The experiment in a line: qHTS assay to identify small molecule antagonists of the peroxisome proliferator-activated receptor delta (PPARd) signaling pathway (AID 743215; active = well fitted inhibition curve with a large enough effect in the signal ratio in the repeat runs, not every such curve was filed as active; the % refers to the signal ratio;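 note: cells stimulated with agonist L165041 at 300 nM final during compound exposure; series mostly up to about 62 µM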). An outline of the steps: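 Agonist L165041 (300 nM final) added with compound to PPARd-bla HEK293H UAS-bla reporter cells; 17 h incubation at 37 C. Read-out: LiveBLAzer FRET substrate, 2 h at room temperature, fluorescence intensity.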

Chain of Bile acid receptor (Homo sapiens) (Q96RI1 whole entry, looked up): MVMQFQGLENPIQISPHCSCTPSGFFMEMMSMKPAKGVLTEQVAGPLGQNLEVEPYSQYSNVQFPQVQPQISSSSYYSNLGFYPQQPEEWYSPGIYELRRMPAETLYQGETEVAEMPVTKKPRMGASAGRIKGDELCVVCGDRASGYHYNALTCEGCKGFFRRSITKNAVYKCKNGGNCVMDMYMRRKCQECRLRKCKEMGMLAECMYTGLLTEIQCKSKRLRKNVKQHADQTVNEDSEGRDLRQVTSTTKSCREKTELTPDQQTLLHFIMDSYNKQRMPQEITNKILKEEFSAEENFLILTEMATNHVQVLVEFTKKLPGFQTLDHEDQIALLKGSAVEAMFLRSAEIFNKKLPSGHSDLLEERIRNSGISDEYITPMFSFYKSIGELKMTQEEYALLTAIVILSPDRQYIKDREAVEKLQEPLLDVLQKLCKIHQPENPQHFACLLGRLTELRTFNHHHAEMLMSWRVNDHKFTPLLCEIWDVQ

Take `CO[C@H]1C=CO[C@@]2(C)Oc3c(C)c(O)c4c(O)c(c5c(c4c3C2=O)=NC2(CCN(CC(C)C)CC2)N=5)NC(=O)/C(C)=C\C=C/[C@H](C)[C@H](O)[C@@H](C)[C@@H](O)[C@@H](C)[C@H](OC(C)=O)[C@@H]1C`: the values for the Potency in test [1] and in test [8] were 24 µM (active) and 53.3 µM (active), respectively. Further, the Potency entry in test [2] and in [3] was “inactive” throughout. Moreover, the call in test [4], in test [5], in [6], in test [7], in test [9] and in test [10] was inactive.

Take `C[C@]12CCC(=O)C=C1C=C[C@@H]1[C@@H]2CC[C@@]2(C)[C@H]1CC[C@@]21CCC(=O)O1`: the Potency result in test [1], in test [11], in test [12], in test [13], in test [14] and in test [3] was “inactive” throughout. In test [15], the Potency entry was “inactive”. Besides, the call in test [4], in [5], in [6], in test [7] and in test [9] was inactive.

On to `CCCCC(=O)O[C@]1(C(=O)CO)CC[C@H]2[C@@H]3CCC4=CC(=O)CC[C@]4(C)[C@H]3[C@@H](O)C[C@@]21C`, for which the Potency result in [1], in test [11], in test [12], in test [16], in test [2] and in [13] was “inactive” in each case. Moreover, the Potency entry in test [14], in test [3] and in test [15] was “inactive” in each case. For the same molecule, the molecule was classed as inactive in test [4], in [5], in test [6], in test [7] and in test [9].

Regarding `NC(=O)N(O)[C@@H]1C=C[C@H](Oc2cccc(Oc3ccc(F)cc3)c2)C1`, the Potency entry in test [1], in test [11], in test [12], in test [17], in test [2] and in test [13] was “inactive” each time. In addition, the Potency entry in [14], in test [3] and in test [8] was “inactive” in each case. Further, the result in [18], in test [4], in test [5], in test [6], in [7] and in test [9] was inactive.

On to `COCCOC`, for which the Potency entry in test [1], in test [12], in [17], in test [16], in test [2] and in test [13] was “inactive” in each case. Besides, the Potency result in test [14] and in test [3] was “inactive” throughout. Moreover, the molecule was called inactive in test [19], in test [18], in test [4], in test [5], in [6] and in test [7]. Moreover, the result in test [9] was inactive. In addition, the Potency in test [8] was 41.3 µM (active).

For the molecule `CO[C@@]12[C@H](COC(N)=O)C3=C(C(=O)C(C)=C(N)C3=O)N1C[C@@H]1N[C@@H]12`, the Potency entry in test [1], in test [11], in [12], in test [16], in [2] and in [13] was “inactive” throughout. The Potency result in test [3] and in test [8] was “inactive” in each case. Moreover, the call in test [4], in test [5], in test [6], in test [7], in test [9] and in [10] was inactive.

Regarding `Cc1ccc(S)cc1`, the Potency result in test [1], in test [11], in [12], in test [20], in [16] and in test [13] was “inactive” each time. The Potency result in [14], in [3] and in test [8] was “inactive” throughout. The call in [4], in test [5], in test [6], in test [7], in [9] and in test [10] was inactive.

Consider `CCCCC(=O)O[C@]1(C(=O)CO)[C@@H](C)C[C@H]2[C@@H]3CCC4=CC(=O)C=C[C@]4(C)[C@@]3(F)[C@@H](O)C[C@@]21C`, for which the Potency entry in test [1], in [11], in [16], in test [13] and in test [3] was “inactive” throughout. Further, the molecule was called inactive in test [18], in [4], in [5], in test [6], in test [7] and in test [9]. In addition, the Potency in test [8] is 30.6 µM (active).

In the case of `CCCCCCCCCCOS(=O)(=O)O`, the Potency entry in test [1], in test [12], in test [17], in test [2], in test [13] and in [14] was “inactive” each time. The Potency entry in test [3] and in test [15] was “inactive” in each case. Moreover, the outcome in test [18], in test [4], in [5], in [6], in test [7] and in test [9] was inactive.
